Results reported in paper PMC5540273 (PLoS ONE, 2017).

How the values were obtained:
Conditions in all cases: concentration: 1 μM, replicates: in singlicate; n = 1
SNARK = system: T1, SNARK
T1 construct: gene NUAK2

SNRK = system: SNRK
SRC = system: SRC
SRMS = system: SRMS
SRPK1 = system: SRPK1
SRPK2 = system: SRPK2
SRPK3 = system: SRPK3
STK16 = system: STK16
STK33 = system: STK33
STK35 = system: STK35
STK36 = system: STK36
STK39 = system: STK39
SYK = system: SYK
SgK110 = system: SgK110
TAK1 = system: T2, TAK1
T2 construct: gene MAP3K7

TAOK1 = system: TAOK1
TAOK2 = system: TAOK2
TAOK3 = system: TAOK3
TBK1 = system: TBK1
TEC = system: TEC
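Also: KINOMEscan kinase panel screen.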

| Structure (SMILES) | %Inh (SNARK) [%] | %Inh (SNRK) [%] | %Inh (SRC) [%] | %Inh (SRMS) [%] | %Inh (SRPK1) [%] | %Inh (SRPK2) [%] | %Inh (SRPK3) [%] | %Inh (STK16) [%] | %Inh (STK33) [%] | %Inh (STK35) [%] | %Inh (STK36) [%] | %Inh (STK39) [%] | %Inh (SYK) [%] | %Inh (SgK110) [%] | %Inh (TAK1) [%] | %Inh (TAOK1) [%] | %Inh (TAOK2) [%] | %Inh (TAOK3) [%] | %Inh (TBK1) [%] | %Inh (TEC) [%] |
| --- | --- | --- | --- | --- | --- | --- | --- | --- | --- | --- | --- | --- | --- | --- | --- | --- | --- | --- | --- | --- |
| CN(c1ccc2c(c1)nc(NCc1ccccc1)n2C)c1ccnc(Nc2ccc(CS(C)(=O)=O)cc2)n1.Cl [GW811603] | 0 | 0 | 32 | 5 | 0 | 30 | 34 | 54 | 0 | 0 | 0 | 7 | 69 | 0 | 46 | 0 | 0 | 0 | 4 | 0 |
| Cc1ccc(C)c(NC(=O)Nc2ccc(C)c(-c3ccc(C(=O)Nc4ccncc4)cc3)c2)c1 [GSK1398473] | 0 | 5 | 8 | 0 | 26 | 0 | 0 | 8 | 3 | 6 | 2 | 5 | 17 | 20 | 0 | 0 | 0 | 0 | 2 | 5 |
| O=C(Nc1n[nH]c2cc(-c3cccs3)ccc12)C1CC1 [SB-731284] | 13 | 42 | 0 | 1 | 44 | 23 | 52 | 4 | 0 | 15 | 0 | 0 | 0 | 0 | 23 | 61 | 0 | 34 | 47 | 0 |
| Cc1ccc(NC(=O)c2ccnc(N3CCCCC3)c2)cc1-c1ccc(C(=O)NCC2CC2)cc1 [GW775610] | 0 | 0 | 0 | 0 | 0 | 0 | 14 | 0 | 0 | 0 | 0 | 15 | 0 | 0 | 0 | 0 | 0 | 0 | 0 | 0 |
| Cc1ccc(NC(=O)c2ccc(Cl)c(Cl)c2)cc1-c1ccc(C(=O)Nc2ccncc2)cc1 [GSK1398460] | 9 | 0 | 23 | 0 | 34 | 0 | 14 | 14 | 0 | 0 | 0 | 0 | 21 | 4 | 12 | 0 | 0 | 0 | 23 | 15 |
| CN1CCN(Cc2ccc(NC(=O)Nc3ccc(N(C)c4ccnc(Nc5ccc(CS(C)(=O)=O)cc5)n4)cc3)cc2)CC1.Cl [GW827654] | 59 | 10 | 3 | 0 | 92.3 | 31 | 82 | 80 | 0 | 18 | 49 | 36 | 84 | 0 | 89 | 13 | 0 | 0 | 30 | 9 |
| CCOc1nccc(-c2c(-c3ccc(F)cc3)ncn2C2CCNCC2)n1 [SB-249175] | 82 | 21 | 0 | 34 | 8 | 19 | 1 | 0 | 4 | 0 | 24 | 74 | 32 | 0 | 34 | 100 | 0 | 73 | 23 | 10 |
| NCCC(NC(=O)c1cc(Br)c(-c2ccnc3[nH]ccc23)s1)c1ccccc1.O=C(O)C(F)(F)F.O=C(O)C(F)(F)F (centres unmarked) [GSK1307810] | 90.2 | 0 | 0 | 0 | 81 | 36 | 83 | 63 | 90 | 20 | 0 | 5 | 18 | 70 | 51 | 48 | 10 | 0 | 5 | 0 |
| COc1ccc(NC(=O)c2ccoc2)cc1-c1ccc(C(=O)NCC2CC2)cc1 [GW810437] | 18 | 12 | 10 | 25 | 0 | 0 | 12 | 0 | 0 | 0 | 0 | 10 | 12 | 36 | 18 | 23 | 24 | 15 | 8 | 0 |
| CN(c1ccc(NC(=O)Nc2cccc(Cl)c2)cc1)c1ccnc(N)n1.Cl [GW830707] | 0 | 0 | 15 | 3 | 3 | 0 | 8 | 6 | 2 | 0 | 0 | 0 | 2 | 0 | 19 | 0 | 8 | 0 | 0 | 0 |
